Source: PubChem (Broad Institute)
In the library only some 2.9% were active in any assay of this set; here they are far more common.
Glyco luc inh = blocks N-linked glycosylation in D54 reporter cells. D54 ERlucT glycosylation luciferase reporter, 24 h; percent of 100 nM tunicamycin response. reporter increase, % at 12.5 µM. 0.23% of 360,000 active. AID 588692;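 active means mean luciferase reporter signal, scaled so untreated is 0 and the glycosylation-blocking control 100, at or above a set limit in every replicate; inconclusive means mean reaches the limit but not every replicate does; inactive means mean below the limit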;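 further: luciferase carries N-glycosylation sites so blocking glycosylation raises the light; 0% = median of neutral control wells and 100% = median of 100 nM tunicamycin wells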
Wnt bcat act = Wnt/beta-catenin pathway activation | Wnt/beta-catenin reporter cell assay, activator, plate reader | 1.2% of 300,000 active | activation, % at 9.35 µM; in the data active means activation above about 30%, passing the limit was not always enough; inconclusive means no clear call, values can overlap the other calls;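 further: 0% = neutral control wells and 100% = positive control wells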
PvdQ acylase = blocks Pseudomonas aeruginosa PvdQ acylase activity; inhibition, % at 10 µM; 0.063% of 340,000 active; purified PvdQ acylase, fluorescence plate reader; in the data active means inhibition above about 30%, passing the limit was not always enough; inconclusive means no clear call, values can overlap the other calls;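 further: 0% = vehicle neutral wells and 100% = reference inhibitor wells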
Vif imaging = blocks HIV Vif function; HEK293T cells, Vif self-association by quenched fluorescence, imaging, 24 h; inhibition, % at 7.49 µM; 0.35% of 340,000 active; in the data active means inhibition above about 50%, passing the limit was not always enough; inconclusive means no clear call, values can overlap the other calls; inactive means below about 31%
MITF TRPM1 HTS = MITF TRPM1 promoter activation in melanoma cells | AID 588334 | SK-MEL-5 TRPM1-promoter luciferase, 24 h; % of positive control, neutral wells = 0 | activation, % at 12.5 µM | 0.75% of 300,000 active;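 active means mean activation of at least 80% with every replicate also reaching 80%; inconclusive means mean reaches 80% but some replicate falls short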;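 further: 0% = neutral control wells and 100% = parthenolide positive control wells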
esBAF inh = blocks esBAF chromatin remodeling in mouse ES cells; reporter increase, % at 12.5 µM; 2% of 350,000 active; Bmi1-luciferase knock-in reporter, 24 h; 100% = twice the neutral-well signal; in the data active means activation above about 40%; inconclusive means no clear call, values can overlap the other calls;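 further: 0% = median of the plate's neutral control wells and 100% = double that signal; a rise in the Bmi1 reporter signal indicates esBAF inhibition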
An asterisk follows results filed as active.

`Cc1noc(C)c1S(=O)(=O)Nc1ccc2c(c1)C(=O)N([C@H](C)CO)C[C@@H](C)[C@H](CN(C)C(=O)CCC(F)(F)F)OCCCC[C@@H](C)O2` gave esBAF inh 10.1.
Screening CCc1ccc(OC(=O)/C=C/c2ccco2)cc1 returned Glyco luc inh -4.0, Wnt bcat act -2.0, PvdQ acylase -15.5, Vif imaging -3.0 and esBAF inh -3.6.
For COc1cccc(-c2nc3ccccc3s2)c1 the results were Glyco luc inh -13.2, PvdQ acylase 4.5, Vif imaging -13.1 and MITF TRPM1 HTS 9.8.
CNC[C@H]1OCCCC[C@H](C)Oc2ccc(NS(=O)(=O)c3cccs3)cc2C(=O)N([C@@H](C)CO)C[C@H]1C was read as esBAF inh -9.8.
Screening COc1ccc(Cl)cc1C(=O)NCCN(C)C returned Glyco luc inh -1.6, Wnt bcat act 0.6, PvdQ acylase 3.3, Vif imaging 1.0 and MITF TRPM1 HTS 0.8.
For C[C@@H]1CN([C@H](C)CO)C(=O)c2cccc(NC(=O)Nc3ccc4c(c3)OCO4)c2O[C@H]1CN(C)S(=O)(=O)c1cccs1 the results were esBAF inh 47.4*.
For CC1Cc2ccccc2N1C(=O)c1ccc(Br)o1 (stereo unspecified) the results were Glyco luc inh -3.4, Wnt bcat act 20.3, PvdQ acylase -15.8, Vif imaging -3.4 and esBAF inh 91.5*.
Screening c1ccc(-c2csc(N3CCOCC3)n2)cc1 returned Glyco luc inh 0.4, Wnt bcat act 38.9*, PvdQ acylase -1.5, Vif imaging 11.6, MITF TRPM1 HTS 81.2* and esBAF inh 59.9*.
COc1ccc(NC(=O)Nc2ccc3c(c2)C(=O)N([C@@H](C)CO)C[C@H](C)[C@H](CN(C)C(=O)NC2CCCCC2)O3)cc1 was read as esBAF inh 3.3.
`CCn1c(C)cc(/C=C2/SC(=O)N(C(C)C(=O)OC)C2=O)c1C` (stereo unspecified) gave Glyco luc inh -2.2, Wnt bcat act 47.4*, PvdQ acylase -6.6, Vif imaging 0.3, MITF TRPM1 HTS inconclusive and esBAF inh 30.0.
Screening Cc1cc(/C=C2/C(=O)N(C)C(=S)N2C)ccc1N1CCCC1 returned Glyco luc inh -8.5, Wnt bcat act 43.9*, PvdQ acylase -13.2, Vif imaging 31.3, MITF TRPM1 HTS 55.3 and esBAF inh 77.7*.
`O=C(Nc1ccc2c(c1)CN(C(=O)Nc1ccc(F)cc1)CC2)c1ccccn1` gave Glyco luc inh 11.7, Wnt bcat act -2.8, Vif imaging -9.3 and esBAF inh 47.1*.
For CCOC(=O)c1ccc(N2Cc3ccccc3C2=N)cc1 the results were Glyco luc inh 0.8, Wnt bcat act -0.5, PvdQ acylase 57.7*, Vif imaging 6.6, MITF TRPM1 HTS 46.1 and esBAF inh 17.2.
Screening COc1ccc(/C=c2\s/c(=C/C(=O)c3ccc(C)cc3)[nH]c2=O)c(OC)c1 returned Glyco luc inh 2.0, Wnt bcat act -0.3, PvdQ acylase 7.5, Vif imaging 96.6*, MITF TRPM1 HTS -0.5 and esBAF inh -5.9.
For CC=Cc1ccc2n(c1=O)C[C@H]1[C@H](CO)[C@@H](C(=O)NCCN3CCCC3)N(C(=O)NCCC)[C@@H]21 (mixture of isomers) the results were esBAF inh 3.7.
Screening C[C@@H]1CN([C@@H](C)CO)C(=O)c2cccc(NS(=O)(=O)c3cn(C)cn3)c2O[C@@H]1CN(C)Cc1ccc(-c2ccccc2)cc1 returned esBAF inh 0.6.
Cc1ccc(CNc2ccc3c(c2)OCO3)cc1 was read as Glyco luc inh 4.9, PvdQ acylase -3.6, Vif imaging 62.5*, MITF TRPM1 HTS 6.2 and esBAF inh 17.7.
`COCC(=O)N(C[C@H]1N[C@H](CO)[C@H]1c1ccc(C2=CCCC2)cc1)C(C)C` gave esBAF inh 4.7.
`Clc1ccc2nc(N3CCCCC3)sc2c1` gave Glyco luc inh -10.5, Wnt bcat act 16.3, PvdQ acylase 2.6 and MITF TRPM1 HTS 66.4.
`COc1cc(O)c2c(=O)c(-c3ccc(O[C@@H]4O[C@H](CO)[C@@H](O)[C@H](O)[C@H]4O)cc3)coc2c1` gave Glyco luc inh -6.5, Wnt bcat act 35.5*, PvdQ acylase 11.2, Vif imaging -6.9, MITF TRPM1 HTS 73.3 and esBAF inh 24.6.
Cc1nc(Nc2nc(CSc3nc4ccccc4[nH]3)cc(=O)[nH]2)nc2ccccc12 was read as Glyco luc inh 4.8, PvdQ acylase -5.6, Vif imaging -12.5 and MITF TRPM1 HTS -5.4.
Screening CO/N=C/C(C#N)=C/c1ccc(OC)cc1 returned Glyco luc inh 2.1, Wnt bcat act 9.0, PvdQ acylase 21.4, Vif imaging 4.1, MITF TRPM1 HTS 45.8 and esBAF inh 87.7*.
`Nc1nc2ccccc2n1C(=O)c1ccccc1` gave Glyco luc inh -16.6, Wnt bcat act -5.2, PvdQ acylase -11.9, Vif imaging -8.9 and MITF TRPM1 HTS -1.1.
`Nc1c(C(=O)Nc2ccc3c(c2)OCCO3)nnn1Cc1cccc(Br)c1` gave Glyco luc inh -5.3, Wnt bcat act 42.2*, PvdQ acylase -9.2, MITF TRPM1 HTS 102.0* and esBAF inh 55.0*.
For CCOc1ccc(Nc2nc3ccccc3n2C)cc1 the results were Glyco luc inh -0.3, Wnt bcat act 26.9, PvdQ acylase -13.8, Vif imaging -0.8, MITF TRPM1 HTS 95.0* and esBAF inh 51.8*.
Screening Cc1nc(NC(=O)c2ccccc2)sc1Cc1ccc2c(c1)OCO2 returned Glyco luc inh 6.5, PvdQ acylase 5.0, Vif imaging 1.0, MITF TRPM1 HTS 25.4 and esBAF inh 53.0*.
C[C@H](CO)N1C[C@H](C)[C@H](CN(C)C(=O)Nc2ccccc2)Oc2ccc(NC(=O)C3CCCCC3)cc2C1=O was read as esBAF inh -8.7.
For CC1(C)NC(=O)N(CC(=O)OCc2cc(=O)n3cc(Br)ccc3n2)C1=O the results were Glyco luc inh -1.9, Wnt bcat act -0.9, PvdQ acylase -6.3, Vif imaging -5.6 and MITF TRPM1 HTS 4.0.
For Cc1nc(C)c(-c2csc(Nc3cccc(O)c3)n2)s1 the results were Glyco luc inh -2.0, Wnt bcat act 84.5*, PvdQ acylase -19.7, Vif imaging -4.4 and MITF TRPM1 HTS 41.6.
For Cc1ccc(S(=O)(=O)N[C@H]2CC[C@@H](CCNC(=O)CN3CCOCC3)O[C@H]2CO)cc1 the results were esBAF inh 3.9.
